Test results reported in PubChem BioAssay (Tox21).
Records with an inconclusive call do not appear. Entries that show only a call come without a potency. Values without a mark were called inactive. Activity calls are given as the source filed them. Calls come from the whole dose curve; as a rule, active = well fitted curve in the direction sought with a large enough effect in the repeat runs; inconclusive = weak or mixed curves; inactive = no such curve, though single readings can be large; an effect the other way counts as inactive or inconclusive.

molecular target: Nuclear receptor subfamily 1 group I member 2 (Homo sapiens) (UniProt O75469); assay: Human pregnane X receptor (PXR) small molecule agonists, qHTS assay (AID 1346982); settings: PXR-Luc HepG2, CYP3A4 luciferase reporter, 24 h; series mostly up to 92.4 µM; note: nearly all actives have a fitted effect of over 35% in size; note: potency is the fitted concentration of half-maximal effect
Procedure, shortened: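 Agonist mode qHTS: PXR-Luc HepG2 cells plated 5 hr before DMSO-dissolved compounds were pinned in, cultured 24 hr at 37 C, 5% CO2; ONE-Glo luminescence readout.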

Chain of Nuclear receptor subfamily 1 group I member 2 (Homo sapiens) (O75469 whole entry, looked up): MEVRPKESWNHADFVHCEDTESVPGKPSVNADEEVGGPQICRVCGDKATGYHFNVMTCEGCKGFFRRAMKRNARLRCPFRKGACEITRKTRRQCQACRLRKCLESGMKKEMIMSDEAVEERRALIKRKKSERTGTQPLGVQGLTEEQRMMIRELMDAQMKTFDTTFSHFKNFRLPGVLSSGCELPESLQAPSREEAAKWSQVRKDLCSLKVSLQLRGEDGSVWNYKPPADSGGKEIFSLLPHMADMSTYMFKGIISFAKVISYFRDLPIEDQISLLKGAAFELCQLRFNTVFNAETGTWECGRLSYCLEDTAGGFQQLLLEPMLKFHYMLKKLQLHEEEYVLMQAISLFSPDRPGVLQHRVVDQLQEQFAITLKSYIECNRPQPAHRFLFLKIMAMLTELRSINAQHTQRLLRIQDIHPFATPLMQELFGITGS

| SMILES | Potency |
| --- | --- |
| CC(C)c1ccc2c(C(C)C)cc(C(C)C)c(S(=O)(=O)O)c2c1 | 25.2 µM (active) |
| CC1(C)CCC(C)(C)c2cc(NC(=O)c3ccc(C(=O)O)cc3)ccc21 | inactive |
| O=C(/C=C/c1ccc(O)c(O)c1)O[C@@H]1C[C@](O)(C(=O)O)C[C@@H](O)[C@H]1O | inactive |
| CCOc1nc2cccc(C(=O)O)c2n1Cc1ccc(-c2ccccc2-c2nn[nH]n2)cc1 | inactive |
| CCc1nn(C2CCCCC2)c2cc(C3(C#N)CCC(C(=O)O)CC3)ccc12 (stereo not drawn) | 68.6 µM (active) |
| CCOc1ccc2[nH]cc(C(=O)NCc3ccccc3)c(=O)c2n1 | 19.3 µM (active) |
| CCCCc1cc2ccccc2c(OCCN(C)C)n1 | inactive |
| CCCCC(CC)COCCCN (stereo not drawn) | 60.4 µM (active) |
| Oc1ccc2c(c1)OCO2 | inactive |
| NC(N)=NN=C(/C=C/c1ccc([N+](=O)[O-])o1)/C=C/c1ccc([N+](=O)[O-])o1 | 2.66 µM (active) |
| CCCCC(CC)(CO)CO | inactive |
| SC1CCCC1 | inactive |
| Cc1cc(O)ccc1N | 61.4 µM (active) |
| Cc1ccc(C(=O)C(C)CN2CCCCC2)cc1 (stereo not drawn) | inactive |

molecular target: Nuclear receptor subfamily 1 group I member 2 (Rattus norvegicus) (UniProt Q9R1A7); assay: Rat pregnane X receptor (rPXR) activation by small molecules, qHTS assay (AID 1346983); settings: rPXR luciferase reporter cells, One-Glo luminescence, 24 h; max activation: stronger effect = higher value; note: nearly all actives have a fitted effect of over 20% in size
Procedure, shortened: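 Luminescent readout (One-Glo luciferase, 30 min room temperature) followed 24 hr compound treatment at 37 C of rPXR cells plated 2,000 per well and preincubated 5hr; qHTS format with compounds delivered in DMSO.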

Chain of Nuclear receptor subfamily 1 group I member 2 (Rattus norvegicus) (Q9R1A7 whole entry, looked up): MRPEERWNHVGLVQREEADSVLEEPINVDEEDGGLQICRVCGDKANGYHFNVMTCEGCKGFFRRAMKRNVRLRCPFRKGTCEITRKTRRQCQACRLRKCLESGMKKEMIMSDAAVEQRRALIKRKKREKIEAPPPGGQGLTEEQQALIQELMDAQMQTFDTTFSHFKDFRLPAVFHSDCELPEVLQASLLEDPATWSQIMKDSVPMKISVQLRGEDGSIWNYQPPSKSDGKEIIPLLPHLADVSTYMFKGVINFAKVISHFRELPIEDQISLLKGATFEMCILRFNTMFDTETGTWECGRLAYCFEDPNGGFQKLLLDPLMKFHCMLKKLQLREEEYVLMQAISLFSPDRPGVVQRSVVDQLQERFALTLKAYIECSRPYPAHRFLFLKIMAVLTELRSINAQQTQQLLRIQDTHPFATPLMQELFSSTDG

| SMILES | max activation |
| --- | --- |
| CC(C)(C)C(=O)OCOP(=O)(COCCn1cnc2c(N)ncnc21)OCOC(=O)C(C)(C)C | -2.44% |
| Cc1c(Cn2ccnc2)c2ccccc2n1CCC(=O)O | -1.57% |
| CCN(CC)CCOc1ccc2c(c1)C(=O)c1cc(OCCN(CC)CC)ccc1-2 | 2.03% |
| CCCCOc1ccc(CC(=O)NO)cc1 | -0.916% |
| Oc1ccc(C(O)CNCCCCCCNCC(O)c2ccc(O)c(O)c2)cc1O (stereo not drawn) | -3.6% |
| C[C@H](CCC(=O)O)[C@H]1CC[C@H]2[C@@H]3[C@H](O)C[C@@H]4C[C@H](O)CC[C@]4(C)[C@H]3CC[C@]12C | -0.524% |
| O=C(CCN1CCN2CCCC2C1)N1c2ccccc2Sc2ccc(Cl)cc21 (stereo not drawn) | 3.92% |
| CC1(C)CCC(C)(C)c2cc(NC(=O)c3ccc(C(=O)O)cc3)ccc21 | -8.01% |
| CCOc1nc2cccc(C(=O)O)c2n1Cc1ccc(-c2ccccc2-c2nn[nH]n2)cc1 | -0.587% |
| CCCCc1cc2ccccc2c(OCCN(C)C)n1 | 6.03% |
| NC(N)=NN=C(/C=C/c1ccc([N+](=O)[O-])o1)/C=C/c1ccc([N+](=O)[O-])o1 | -21.7% |
| Cc1ccc(C(=O)C(C)CN2CCCCC2)cc1 (stereo not drawn) | -1.62% |

molecular target: Nuclear receptor subfamily 1 group I member 2 (Homo sapiens) (UniProt O75469); assay: CYP3A4 induction through human pregnane X receptor (PXR) by small molecules, qHTS assay (AID 1346984); settings: DPX-2 HepG2 PXR, CYP3A4-luciferin luminescence, 24 h; series mostly up to 46.1 µM; note: nearly all actives have a fitted effect of over 40% in size; note: potency is the fitted concentration of half-maximal effect
Procedure, shortened: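 Steps: seed DPX-2 cells, 5 hr at 37C; pin-transfer compounds; 24 hr at 37C; add Luciferin-IPA (3uM final), 3 hr at 37C; add One-Glo, 30 min RT; read luminescence.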

| SMILES | Potency |
| --- | --- |
| CC(C)(C)C(=O)OCOP(=O)(COCCn1cnc2c(N)ncnc21)OCOC(=O)C(C)(C)C | inactive |
| CCCCOc1ccc(CC(=O)NO)cc1 | inactive |
| c1ccc(OCc2ccc(CCCN3CCOCC3)cc2)cc1 | inactive |
| C[C@H](CCC(=O)O)[C@H]1CC[C@H]2[C@@H]3[C@H](O)C[C@@H]4C[C@H](O)CC[C@]4(C)[C@H]3CC[C@]12C | inactive |
| O=C(CCN1CCN2CCCC2C1)N1c2ccccc2Sc2ccc(Cl)cc21 (stereo not drawn) | 12.6 µM (active) |
| CCCCc1cc2ccccc2c(OCCN(C)C)n1 | inactive |
| Cc1ccc(C(=O)C(C)CN2CCCCC2)cc1 (stereo not drawn) | inactive |

molecular target: Nuclear receptor subfamily 1 group I member 2 (Homo sapiens) (UniProt O75469); assay: Human pregnane X receptor (PXR) activation by small molecules, qHTS assay (AID 1346985); settings: DPX-2 HepG2 CYP3A4-luciferase, 24 h; series mostly up to 38.3 µM; note: nearly all actives have a fitted effect of over 40% in size; note: potency is the fitted concentration of half-maximal effect
Procedure, shortened: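 DPX-2 cells (HepG2 co-transfected with a PXR response element and a CYP3A4-promoter luciferase construct) were seeded at 2,000 per well, rested 5 hr at 37C, then exposed to DMSO-dissolved compounds for 24 hr. Activation was read as luciferase luminescence.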

| SMILES | Potency |
| --- | --- |
| CC(C)(C)C(=O)OCOP(=O)(COCCn1cnc2c(N)ncnc21)OCOC(=O)C(C)(C)C | inactive |
| Cc1c(Cn2ccnc2)c2ccccc2n1CCC(=O)O | inactive |
| CCN(CC)CCOc1ccc2c(c1)C(=O)c1cc(OCCN(CC)CC)ccc1-2 | inactive |
| CCCCOc1ccc(CC(=O)NO)cc1 | inactive |
| c1ccc(OCc2ccc(CCCN3CCOCC3)cc2)cc1 | inactive |
| Oc1ccc(C(O)CNCCCCCCNCC(O)c2ccc(O)c(O)c2)cc1O (stereo not drawn) | inactive |
| C[C@H](CCC(=O)O)[C@H]1CC[C@H]2[C@@H]3[C@H](O)C[C@@H]4C[C@H](O)CC[C@]4(C)[C@H]3CC[C@]12C | inactive |
| O=C(CCN1CCN2CCCC2C1)N1c2ccccc2Sc2ccc(Cl)cc21 (stereo not drawn) | 12.6 µM (active) |
| CC1(C)CCC(C)(C)c2cc(NC(=O)c3ccc(C(=O)O)cc3)ccc21 | inactive |
| CCCCc1cc2ccccc2c(OCCN(C)C)n1 | inactive |
| NC(N)=NN=C(/C=C/c1ccc([N+](=O)[O-])o1)/C=C/c1ccc([N+](=O)[O-])o1 | inactive |
| Cc1ccc(C(=O)C(C)CN2CCCCC2)cc1 (stereo not drawn) | inactive |

molecular target: Cytochrome P450 2D6 (Homo sapiens) (UniProt P10635); assay: Cytochrome P450 Family 2 Subfamily D Member 6 (CYP2D6) small molecule antagonists: luciferase reporter qHTS assay (AID 1671196); settings: P450-Glo CYP2D6 enzyme assay, luciferin luminescence, 1 h; series mostly up to 115 µM; note: nearly all actives have a fitted effect of over 50% in size; note: potency is the fitted concentration of half-maximal effect
Procedure, shortened: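 P450-Glo format: CYP2D6 converts a proluciferin substrate to luciferin in an NADPH-driven reaction lasting 1 h at room temperature. Light output, proportional to CYP2D6 activity, reflects interference by test chemicals.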

Chain of Cytochrome P450 2D6 (Homo sapiens) (P10635 whole entry, looked up): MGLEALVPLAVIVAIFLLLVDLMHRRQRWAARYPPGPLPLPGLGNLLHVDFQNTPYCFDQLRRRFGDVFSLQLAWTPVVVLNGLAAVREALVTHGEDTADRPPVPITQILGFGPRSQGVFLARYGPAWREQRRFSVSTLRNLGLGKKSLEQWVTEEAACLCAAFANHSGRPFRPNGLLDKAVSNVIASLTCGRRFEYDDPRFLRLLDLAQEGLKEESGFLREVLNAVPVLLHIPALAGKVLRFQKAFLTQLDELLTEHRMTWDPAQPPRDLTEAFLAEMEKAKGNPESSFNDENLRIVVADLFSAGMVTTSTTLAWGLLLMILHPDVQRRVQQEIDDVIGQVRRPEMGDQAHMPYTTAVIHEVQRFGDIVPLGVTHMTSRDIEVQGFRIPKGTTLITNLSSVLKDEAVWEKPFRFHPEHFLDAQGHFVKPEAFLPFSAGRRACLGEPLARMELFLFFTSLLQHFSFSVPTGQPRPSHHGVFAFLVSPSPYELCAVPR

| SMILES | Potency |
| --- | --- |
| OCC1CC2CC1C1CCC(CO)C21 (stereo not drawn) | inactive |
| CC(=O)/C(C)=C/C1C(C)=CCCC1(C)C (stereo not drawn) | inactive |
| O=[N+]([O-])c1cc[n+]([O-])cc1 | 35.6 µM (active) |
| CC(=O)N(CC(=O)N(C)C)c1ccccc1 | inactive |
| COC(=O)C(C)=O | inactive |
| CC(=O)O[C@@H]1C(=O)O[C@@H]2[C@H]1OC(=O)[C@@H]2OC(C)=O | inactive |
| CC(C)(C)C(=O)OCOP(=O)(COCCn1cnc2c(N)ncnc21)OCOC(=O)C(C)(C)C | inactive |
| CCC(C)N(C)C(=O)c1cc2ccccc2c(-c2ccccc2Cl)n1 (stereo not drawn) | inactive |
| CCCCOc1ccc(CC(=O)NO)cc1 | 15.5 µM (active) |
| C=CC(=O)OCC(C)OCC(C)OCC(C)OC(=O)C=C (stereo not drawn) | inactive |
| O=c1[nH]cnc2ccccc12 | inactive |
| c1ccc(OCc2ccc(CCCN3CCOCC3)cc2)cc1 | 15.5 µM (active) |
| CCOC(=O)C1=C(C)NC(C)=C(C(=O)OC)C1c1cccc([N+](=O)[O-])c1 (stereo not drawn) | inactive |
| CC[C@@H]1C[C@H](N(Cc2cc(C(F)(F)F)cc(C(F)(F)F)c2)C(C)=O)c2cc(C(F)(F)F)ccc2N1C(=O)OC(C)C | inactive |
| CN(C(=O)CCCOc1ccc2[nH]c(=O)ccc2c1)C1CCCCC1 | inactive |
| CC(CN)CCCN (stereo not drawn) | 22.4 µM (active) |
| CCCCCOC(=O)c1ccc(O)cc1 | 71.8 µM (active) |

| SMILES | Potency |
| --- | --- |
| C[C@H](CCC(=O)O)[C@H]1CC[C@H]2[C@@H]3[C@H](O)C[C@@H]4C[C@H](O)CC[C@]4(C)[C@H]3CC[C@]12C | 56.6 µM (active) |
| O=C(CCN1CCN2CCCC2C1)N1c2ccccc2Sc2ccc(Cl)cc21 (stereo not drawn) | 6.74 µM (active) |
| CC(C)c1ccc2c(C(C)C)cc(C(C)C)c(S(=O)(=O)O)c2c1 | inactive |
| CC1(C)CCC(C)(C)c2cc(NC(=O)c3ccc(C(=O)O)cc3)ccc21 | inactive |
| O=C(/C=C/c1ccc(O)c(O)c1)O[C@@H]1C[C@](O)(C(=O)O)C[C@@H](O)[C@H]1O | inactive |
| CCc1nn(C2CCCCC2)c2cc(C3(C#N)CCC(C(=O)O)CC3)ccc12 (stereo not drawn) | inactive |
| CCOc1ccc2[nH]cc(C(=O)NCc3ccccc3)c(=O)c2n1 | inactive |
| CCCCc1cc2ccccc2c(OCCN(C)C)n1 | 4.36 µM (active) |
| CCCCC(CC)COCCCN (stereo not drawn) | 12.5 µM (active) |
| Oc1ccc2c(c1)OCO2 | 39.6 µM (active) |
| NC(N)=NN=C(/C=C/c1ccc([N+](=O)[O-])o1)/C=C/c1ccc([N+](=O)[O-])o1 | 15.5 µM (active) |
| CCCCCCCCCCCCC(=O)O | inactive |
| CCCCC(CC)(CO)CO | inactive |
| SC1CCCC1 | inactive |
| Cc1cc(O)ccc1N | 20.1 µM (active) |
| Cc1ccc(C(=O)C(C)CN2CCCCC2)cc1 (stereo not drawn) | 0.977 µM (active) |
